Experimental data as given in PubChem BioAssay (NCATS).
Results filed as inconclusive are left out. The source made the active and inactive calls. Unless noted, the call rests on the fitted dose curve; in most records, active means well fitted inhibition curve with a large enough effect; inconclusive means small, poorly fitted or top-dose-only effect; inactive means no such curve, though single readings can be large or run the other way.

assay: S16 Schwann cell PMP22 intronic element firefly luciferase assay (AID 624032); conditions: S16 rat Schwann cells, PMP22 element FLuc, 24 h; series mostly up to 57.5 µM; activity change, negative = inhibition: at the top concentration; further: nearly all actives have a fitted effect of over 30% in size; further: potency means the concentration at half of the fitted maximal effect;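 on activity change, negative = inhibition: plate controls were DMSO for no effect and PTC124 positive control mean for full effect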
In short: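 Luciferase reporter of PMP22 intronic-element expression in stably transfected S16 rat Schwann cells, read by ONE-Glo luminescence after 24 h compound exposure at 37 C. Activity scaled between DMSO (0%) and positive-control PTC124; concentration-effect curves quality-classified.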

Structure (SMILES)	Potency	activity change, negative = inhibition
CCC1C(C)=NN=C(c2ccc(OC)c(OC)c2)c2cc(OC)c(OC)cc21 (stereo not given)	7.21 µM (active)	
S=C(S)N1CCNCC1		-47.4% (inactive)
COCC(C)N(C(=O)CCl)c1c(C)csc1C (stereo not given)		0.0331% (inactive)
CCC1(c2ccccc2)C(=O)NC(=O)N(C)C1=O (stereo not given)		17.8% (inactive)
COC1=CC=C2[C@H]3Cc4ccc(OC)c5c4[C@@]2(CCN3C)[C@H]1O5		-25.3% [at 25.7 µM] (inactive)
CN1CCCC(=C(c2cccs2)c2cccs2)C1		1.41% (inactive)
CC(C)(O)C1C2OC(=O)C1C1(O)CC3OC34C(=O)OC2C14C (stereo not given)		33.4% (inactive)
CCC1(c2ccccc2)C(=O)NC(=O)NC1=O		2.53% (inactive)
CCOc1ccc2c3c1O[C@H]1[C@@H](O)C=C[C@H]4[C@@H](C2)N(C)CC[C@@]341	16.1 µM (active)	
N#CC1(N2CCCCC2)CCCCC1		-27.4% (inactive)
Cn1sc(Cl)cc1=O		-6.79% (inactive)
C#CC(C)(O)CC (stereo not given)		0.175% (inactive)
CCCC(C)C1(CC)C(=O)NC(=O)NC1=O (stereo not given)		-15.1% (inactive)
Clc1ccc(Cl)cc1		1.77% (inactive)
CC(=O)OO		-0.791% (inactive)
[N-]=[N+]=CC(=O)OCC(N)C(=O)O (stereo not given)		3.66% (inactive)

assay: S16 Schwann cell PMP22 intronic element beta-lactamase assay (AID 624044; calls by dose curve;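 further: 0% = DMSO and -100% = potassium clavulanate positive control; nearly all actives have a fitted effect of over 15% in size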); conditions: S16 rat Schwann cells, PMP22 element beta-lactamase FRET, 24 h; series mostly up to 38.3 µM; ratio activity, negative = inhibition: at the top concentration
In short: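 Rat S16 Schwann cells with beta-Lac driven by a PMP22 intronic element, compound-treated 24 h at 37 °C. LiveBLAzer FRET B/G read: 460 nm normalized to potassium clavulanate vs DMSO; 535 nm FRET as viability; concentration-effect curves classified.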

Structure (SMILES)	ratio activity, negative = inhibition
CCC1C(C)=NN=C(c2ccc(OC)c(OC)c2)c2cc(OC)c(OC)cc21 (stereo not given)	-3.74% (inactive)
COC1=CC=C2[C@H]3Cc4ccc(OC)c5c4[C@@]2(CCN3C)[C@H]1O5	3.74% [at 17.1 µM] (inactive)
CN1CCCC(=C(c2cccs2)c2cccs2)C1	-4.04% (inactive)
CC(C)(O)C1C2OC(=O)C1C1(O)CC3OC34C(=O)OC2C14C (stereo not given)	-1.01% (inactive)
CCC1(c2ccccc2)C(=O)NC(=O)NC1=O	2.46% (inactive)
N#CC1(N2CCCCC2)CCCCC1	-13.1% (inactive)
Cn1sc(Cl)cc1=O	5.16% (inactive)
Clc1ccc(Cl)cc1	-0.841% (inactive)
[N-]=[N+]=CC(=O)OCC(N)C(=O)O (stereo not given)	1.22% (inactive)
